How the values were obtained:
Experiment in all cases: DAPPL (digital affinity profiling via proximity ligation, sequencing); 10 mM Tris-HCl pH 7.5, 50 mM NaCl, 1 mM DTT, 4% glycerol, room temperature, 30 min; GST-TFs on glutathione beads, 16-mer random dsDNA library, 0.1% formaldehyde crosslink after washing; high values mean tight binding
FLI1 = biological target: T1, FLI1 (Homo sapiens, UniProt Q01543 1-452); details: protein: recombinant; tags: N-terminal GST; dsDNA, one strand shown
T1 sequence: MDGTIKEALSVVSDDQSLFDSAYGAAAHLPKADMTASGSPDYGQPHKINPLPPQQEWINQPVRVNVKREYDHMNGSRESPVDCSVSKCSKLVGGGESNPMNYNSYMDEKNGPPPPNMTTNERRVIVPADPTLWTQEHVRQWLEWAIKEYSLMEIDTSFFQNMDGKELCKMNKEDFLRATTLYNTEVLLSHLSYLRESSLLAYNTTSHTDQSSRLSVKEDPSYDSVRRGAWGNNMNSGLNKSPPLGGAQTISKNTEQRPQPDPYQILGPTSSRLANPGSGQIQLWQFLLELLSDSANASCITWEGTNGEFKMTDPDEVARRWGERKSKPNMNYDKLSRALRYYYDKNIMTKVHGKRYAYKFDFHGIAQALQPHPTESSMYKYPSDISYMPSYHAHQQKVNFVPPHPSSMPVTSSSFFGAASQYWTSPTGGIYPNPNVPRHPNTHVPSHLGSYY
In short: (§1)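 A tag-only sample was pooled with DNA-barcoded human transcription factors that had been expressed in yeast as GST fusions and captured on glutathione beads. The pools were incubated for 30 min at room temperature with 200 nmole of a random double-stranded 16-mer DNA library in Tris/NaCl/DTT/glycerol buffer, then washed, crosslinked with 0.1% formaldehyde, proximity-ligated (BsaI/T4 ligase, 1 h, 37 °C), PCR-amplified and sequenced on an Illumina NextSeq500. Binding signal is each hexamer's read frequency for a factor divided by its frequency for the tag-only sample.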

ELK1 = biological target: T2, ELK1 (Homo sapiens, UniProt P19419 1-428); details: protein: recombinant; tags: N-terminal GST; dsDNA, one strand shown
T2 sequence: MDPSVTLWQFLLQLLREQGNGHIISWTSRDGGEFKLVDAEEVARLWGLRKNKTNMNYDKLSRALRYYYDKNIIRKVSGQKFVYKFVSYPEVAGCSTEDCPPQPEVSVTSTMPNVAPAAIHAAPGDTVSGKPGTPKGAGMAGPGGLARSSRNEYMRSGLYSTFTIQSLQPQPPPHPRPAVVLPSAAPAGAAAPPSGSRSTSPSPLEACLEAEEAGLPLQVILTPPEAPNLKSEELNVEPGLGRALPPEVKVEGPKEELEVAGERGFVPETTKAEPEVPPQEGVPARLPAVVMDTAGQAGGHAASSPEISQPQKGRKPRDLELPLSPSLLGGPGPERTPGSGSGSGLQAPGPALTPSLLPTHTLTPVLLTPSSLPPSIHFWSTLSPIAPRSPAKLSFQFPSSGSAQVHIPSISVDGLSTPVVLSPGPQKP
In short: as §1

GABPA = biological target: T3, GABPA (Homo sapiens, UniProt Q06546 1-454); details: protein: recombinant; tags: N-terminal GST; dsDNA, one strand shown
T3 sequence: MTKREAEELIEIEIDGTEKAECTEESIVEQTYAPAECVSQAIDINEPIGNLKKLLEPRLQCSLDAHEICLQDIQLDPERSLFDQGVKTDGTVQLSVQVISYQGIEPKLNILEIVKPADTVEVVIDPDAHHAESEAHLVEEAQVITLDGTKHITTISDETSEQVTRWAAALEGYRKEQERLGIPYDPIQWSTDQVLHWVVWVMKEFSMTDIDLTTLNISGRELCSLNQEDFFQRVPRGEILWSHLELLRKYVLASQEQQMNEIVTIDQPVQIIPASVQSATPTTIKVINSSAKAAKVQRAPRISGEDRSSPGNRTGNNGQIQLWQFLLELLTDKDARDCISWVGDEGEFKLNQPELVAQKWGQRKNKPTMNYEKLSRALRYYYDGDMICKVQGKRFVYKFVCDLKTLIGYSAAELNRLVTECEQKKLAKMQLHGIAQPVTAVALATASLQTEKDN
In short: as §1

ERG = biological target: T4, ERG (Homo sapiens, UniProt P11308 1-479); details: protein: recombinant; tags: N-terminal GST; dsDNA, one strand shown
T4 sequence: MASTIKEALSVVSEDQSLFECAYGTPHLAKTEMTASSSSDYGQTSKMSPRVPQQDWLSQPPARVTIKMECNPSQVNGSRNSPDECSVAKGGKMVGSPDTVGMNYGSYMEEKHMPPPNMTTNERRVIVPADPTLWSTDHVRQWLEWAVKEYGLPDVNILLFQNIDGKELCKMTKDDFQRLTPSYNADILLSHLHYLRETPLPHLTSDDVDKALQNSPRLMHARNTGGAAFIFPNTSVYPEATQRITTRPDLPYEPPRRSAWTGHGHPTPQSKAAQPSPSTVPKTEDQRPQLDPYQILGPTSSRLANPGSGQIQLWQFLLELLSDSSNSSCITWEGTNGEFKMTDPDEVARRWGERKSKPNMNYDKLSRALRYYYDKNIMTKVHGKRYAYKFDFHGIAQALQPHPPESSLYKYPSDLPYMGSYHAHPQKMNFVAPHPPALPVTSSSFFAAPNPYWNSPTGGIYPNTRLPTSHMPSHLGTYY
In short: as §1

ELF1 = ELF1 (Homo sapiens, UniProt P32519 1-619); details: protein: recombinant; tags: N-terminal GST; dsDNA, one strand shown
In short: as §1

EHF = biological target: T5, EHF (Homo sapiens, UniProt Q9NZC4 1-300); details: protein: recombinant; tags: N-terminal GST; dsDNA, one strand shown
T5 sequence: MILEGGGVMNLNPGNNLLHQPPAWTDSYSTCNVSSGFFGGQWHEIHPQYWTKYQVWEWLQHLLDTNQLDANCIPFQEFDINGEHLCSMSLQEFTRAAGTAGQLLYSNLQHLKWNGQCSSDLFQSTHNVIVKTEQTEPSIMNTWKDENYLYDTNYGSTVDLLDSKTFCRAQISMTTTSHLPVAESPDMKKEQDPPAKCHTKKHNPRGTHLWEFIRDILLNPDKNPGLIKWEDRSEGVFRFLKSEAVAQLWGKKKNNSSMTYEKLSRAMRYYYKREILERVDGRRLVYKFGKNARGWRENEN
In short: as §1

SPI1 = SPI1 (Homo sapiens, UniProt P17947 1-270); details: protein: recombinant; tags: N-terminal GST; dsDNA, one strand shown
In short: as §1

SPIB = SPIB (Homo sapiens, UniProt Q01892 1-262); details: protein: recombinant; tags: N-terminal GST; dsDNA, one strand shown
In short: as §1

ELK3 = biological target: T6, ELK3 (Homo sapiens, UniProt P41970 1-407); details: protein: recombinant; tags: N-terminal GST; dsDNA, one strand shown
T6 sequence: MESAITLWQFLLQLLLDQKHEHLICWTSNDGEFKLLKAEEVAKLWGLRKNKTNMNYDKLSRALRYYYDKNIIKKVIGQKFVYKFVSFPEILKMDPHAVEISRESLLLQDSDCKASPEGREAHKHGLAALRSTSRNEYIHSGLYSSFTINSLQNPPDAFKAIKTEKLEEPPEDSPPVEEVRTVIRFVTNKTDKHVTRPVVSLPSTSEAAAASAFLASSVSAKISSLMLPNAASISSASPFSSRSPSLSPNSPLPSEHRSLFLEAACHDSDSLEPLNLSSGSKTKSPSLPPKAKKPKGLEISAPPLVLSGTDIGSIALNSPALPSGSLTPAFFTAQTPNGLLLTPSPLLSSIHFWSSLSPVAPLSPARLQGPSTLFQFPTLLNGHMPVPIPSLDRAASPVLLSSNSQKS
In short: as §1

FEV = biological target: T7, FEV (Homo sapiens, UniProt Q99581 1-238); details: protein: recombinant; tags: N-terminal GST; dsDNA, one strand shown
T7 sequence: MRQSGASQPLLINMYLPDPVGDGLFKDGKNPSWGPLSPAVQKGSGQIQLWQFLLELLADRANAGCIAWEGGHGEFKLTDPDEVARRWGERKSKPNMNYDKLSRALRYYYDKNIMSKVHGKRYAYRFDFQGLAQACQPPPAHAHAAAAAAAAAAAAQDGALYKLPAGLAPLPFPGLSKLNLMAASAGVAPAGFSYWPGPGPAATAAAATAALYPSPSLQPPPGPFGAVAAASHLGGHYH
In short: as §1

ETV5 = ETV5 (Homo sapiens, UniProt P41161 1-510); details: protein: recombinant; tags: N-terminal GST; dsDNA, one strand shown
In short: as §1

HSF1 = HSF1 (Homo sapiens, UniProt Q00613 1-529); details: protein: recombinant; tags: N-terminal GST; chain copies: 3; dsDNA, one strand shown
In short: as §1

SPIC = biological target: T8, SPIC (Homo sapiens, UniProt Q8N5J4 1-248); details: protein: recombinant; tags: N-terminal GST; dsDNA, one strand shown
T8 sequence: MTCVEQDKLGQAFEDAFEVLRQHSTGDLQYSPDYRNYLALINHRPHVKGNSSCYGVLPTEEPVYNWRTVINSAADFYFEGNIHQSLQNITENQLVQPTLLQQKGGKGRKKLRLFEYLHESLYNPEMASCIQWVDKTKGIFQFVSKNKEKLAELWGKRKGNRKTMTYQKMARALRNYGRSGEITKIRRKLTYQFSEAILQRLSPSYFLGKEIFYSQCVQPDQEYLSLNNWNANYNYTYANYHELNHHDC
In short: as §1

ELF4 = ELF4 (Homo sapiens, UniProt Q99607 1-663); details: protein: recombinant; tags: N-terminal GST; dsDNA, one strand shown
In short: as §1

ELK4 = biological target: T9, ELK4 (Homo sapiens, UniProt P28324-2 1-405); details: protein: recombinant; tags: N-terminal GST; dsDNA, one strand shown
T9 sequence: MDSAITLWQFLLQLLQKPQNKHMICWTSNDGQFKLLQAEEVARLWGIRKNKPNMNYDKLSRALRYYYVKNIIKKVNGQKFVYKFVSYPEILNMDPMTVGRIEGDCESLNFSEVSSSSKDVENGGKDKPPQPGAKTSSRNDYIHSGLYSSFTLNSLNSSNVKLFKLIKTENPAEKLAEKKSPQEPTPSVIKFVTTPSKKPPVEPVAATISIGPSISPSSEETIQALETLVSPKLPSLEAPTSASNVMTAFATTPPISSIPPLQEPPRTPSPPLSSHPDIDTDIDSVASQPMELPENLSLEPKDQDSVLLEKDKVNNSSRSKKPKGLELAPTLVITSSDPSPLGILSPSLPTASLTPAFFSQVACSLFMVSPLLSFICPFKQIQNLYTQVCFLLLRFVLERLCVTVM
In short: as §1

ETV2 = biological target: T10, ETV2 (Homo sapiens, UniProt O00321 1-342); details: protein: recombinant; tags: N-terminal GST; dsDNA, one strand shown
T10 sequence: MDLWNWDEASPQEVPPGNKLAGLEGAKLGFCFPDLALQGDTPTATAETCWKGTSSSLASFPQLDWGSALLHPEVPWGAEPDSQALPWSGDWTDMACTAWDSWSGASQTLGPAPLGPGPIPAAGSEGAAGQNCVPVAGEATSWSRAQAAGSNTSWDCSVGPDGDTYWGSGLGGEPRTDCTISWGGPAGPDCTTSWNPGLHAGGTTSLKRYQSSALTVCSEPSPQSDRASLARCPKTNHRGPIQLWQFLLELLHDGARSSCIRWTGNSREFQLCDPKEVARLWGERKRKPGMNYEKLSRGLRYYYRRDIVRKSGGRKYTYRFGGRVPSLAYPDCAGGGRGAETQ
In short: as §1

ELF3 = biological target: T11, ELF3 (Homo sapiens, UniProt P78545 1-371); details: protein: recombinant; tags: N-terminal GST; dsDNA, one strand shown
T11 sequence: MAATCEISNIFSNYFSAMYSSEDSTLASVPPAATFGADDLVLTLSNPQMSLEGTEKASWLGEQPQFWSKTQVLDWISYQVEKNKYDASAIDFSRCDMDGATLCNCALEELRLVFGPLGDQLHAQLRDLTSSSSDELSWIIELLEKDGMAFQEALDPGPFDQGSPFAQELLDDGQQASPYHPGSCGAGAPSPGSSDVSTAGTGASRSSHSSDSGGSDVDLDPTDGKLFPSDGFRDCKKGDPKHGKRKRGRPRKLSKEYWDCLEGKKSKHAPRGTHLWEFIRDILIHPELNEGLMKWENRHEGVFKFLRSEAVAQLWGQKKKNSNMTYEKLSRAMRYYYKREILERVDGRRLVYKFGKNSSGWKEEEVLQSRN
In short: as §1

CRX = CRX (Homo sapiens, UniProt O43186 1-299); details: protein: recombinant; tags: N-terminal GST; dsDNA, one strand shown
In short: as §1

ETV1 = ETV1 (Homo sapiens, UniProt P50549 1-477); details: protein: recombinant; tags: N-terminal GST; dsDNA, one strand shown
In short: as §1

ELF4, sequence (Q99607 whole entry): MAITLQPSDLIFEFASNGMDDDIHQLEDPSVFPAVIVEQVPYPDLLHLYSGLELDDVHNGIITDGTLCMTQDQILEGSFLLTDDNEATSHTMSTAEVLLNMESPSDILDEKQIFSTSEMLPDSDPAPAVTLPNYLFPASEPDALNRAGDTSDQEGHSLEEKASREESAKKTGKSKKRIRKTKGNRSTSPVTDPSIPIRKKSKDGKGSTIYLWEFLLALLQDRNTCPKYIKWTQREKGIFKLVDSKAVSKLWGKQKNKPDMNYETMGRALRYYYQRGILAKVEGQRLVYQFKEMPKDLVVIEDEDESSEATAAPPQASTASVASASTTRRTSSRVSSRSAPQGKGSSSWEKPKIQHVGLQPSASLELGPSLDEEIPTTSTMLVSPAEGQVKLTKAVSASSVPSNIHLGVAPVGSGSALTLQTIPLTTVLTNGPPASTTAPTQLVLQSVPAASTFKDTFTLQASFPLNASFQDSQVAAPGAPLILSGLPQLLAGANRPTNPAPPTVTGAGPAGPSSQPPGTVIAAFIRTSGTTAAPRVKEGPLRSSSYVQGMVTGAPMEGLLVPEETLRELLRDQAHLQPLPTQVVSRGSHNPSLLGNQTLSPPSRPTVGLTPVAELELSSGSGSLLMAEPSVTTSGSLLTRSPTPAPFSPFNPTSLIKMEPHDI
ETV1, sequence (P50549 whole entry): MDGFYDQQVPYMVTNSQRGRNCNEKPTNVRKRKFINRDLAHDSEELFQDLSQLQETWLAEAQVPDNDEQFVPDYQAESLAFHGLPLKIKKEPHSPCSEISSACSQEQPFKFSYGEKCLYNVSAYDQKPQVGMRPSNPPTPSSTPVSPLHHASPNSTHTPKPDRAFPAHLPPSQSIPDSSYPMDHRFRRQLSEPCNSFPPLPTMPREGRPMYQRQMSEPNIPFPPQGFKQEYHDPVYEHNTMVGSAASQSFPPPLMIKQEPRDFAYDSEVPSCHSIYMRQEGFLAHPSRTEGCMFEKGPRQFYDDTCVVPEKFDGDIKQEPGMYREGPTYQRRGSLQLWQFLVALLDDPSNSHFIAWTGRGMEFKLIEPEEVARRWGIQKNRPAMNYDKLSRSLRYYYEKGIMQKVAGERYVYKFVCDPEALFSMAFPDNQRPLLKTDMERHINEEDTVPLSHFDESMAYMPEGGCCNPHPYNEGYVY
CRX, sequence (O43186 whole entry): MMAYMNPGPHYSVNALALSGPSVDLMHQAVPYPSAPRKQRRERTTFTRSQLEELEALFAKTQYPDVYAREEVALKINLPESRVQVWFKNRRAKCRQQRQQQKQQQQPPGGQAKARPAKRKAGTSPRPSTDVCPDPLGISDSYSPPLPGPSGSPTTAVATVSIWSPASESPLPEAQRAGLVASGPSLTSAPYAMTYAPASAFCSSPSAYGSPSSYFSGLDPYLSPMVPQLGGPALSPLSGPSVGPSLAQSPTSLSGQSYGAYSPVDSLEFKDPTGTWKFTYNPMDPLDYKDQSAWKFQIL
ETV5, sequence (P41161 whole entry): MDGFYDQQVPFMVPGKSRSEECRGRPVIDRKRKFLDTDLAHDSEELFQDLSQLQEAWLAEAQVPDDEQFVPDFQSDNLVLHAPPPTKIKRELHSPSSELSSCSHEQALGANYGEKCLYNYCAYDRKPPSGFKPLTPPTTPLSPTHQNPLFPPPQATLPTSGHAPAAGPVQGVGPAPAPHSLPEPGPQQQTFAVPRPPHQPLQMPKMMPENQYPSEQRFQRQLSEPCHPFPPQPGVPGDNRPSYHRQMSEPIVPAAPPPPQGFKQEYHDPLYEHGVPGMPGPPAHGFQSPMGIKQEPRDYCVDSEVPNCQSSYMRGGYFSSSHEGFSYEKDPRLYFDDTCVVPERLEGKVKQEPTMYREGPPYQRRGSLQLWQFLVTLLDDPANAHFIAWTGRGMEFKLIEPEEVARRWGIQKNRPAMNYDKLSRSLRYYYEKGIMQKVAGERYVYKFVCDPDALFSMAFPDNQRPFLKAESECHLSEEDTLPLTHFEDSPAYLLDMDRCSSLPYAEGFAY
HSF1, sequence (Q00613 whole entry): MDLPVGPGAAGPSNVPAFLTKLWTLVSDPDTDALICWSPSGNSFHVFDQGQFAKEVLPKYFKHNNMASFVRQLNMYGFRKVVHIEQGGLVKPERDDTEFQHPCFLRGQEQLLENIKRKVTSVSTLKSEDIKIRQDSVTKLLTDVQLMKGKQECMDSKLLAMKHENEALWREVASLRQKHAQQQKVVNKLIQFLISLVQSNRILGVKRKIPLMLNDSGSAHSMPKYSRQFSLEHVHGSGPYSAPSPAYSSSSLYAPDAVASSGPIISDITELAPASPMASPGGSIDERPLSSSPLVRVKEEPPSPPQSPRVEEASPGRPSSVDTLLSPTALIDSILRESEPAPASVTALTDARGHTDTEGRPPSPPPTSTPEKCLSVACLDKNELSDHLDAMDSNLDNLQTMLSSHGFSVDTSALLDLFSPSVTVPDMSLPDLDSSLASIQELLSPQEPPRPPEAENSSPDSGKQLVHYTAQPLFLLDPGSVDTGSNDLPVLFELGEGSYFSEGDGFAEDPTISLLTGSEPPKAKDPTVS
SPIB, sequence (Q01892 whole entry): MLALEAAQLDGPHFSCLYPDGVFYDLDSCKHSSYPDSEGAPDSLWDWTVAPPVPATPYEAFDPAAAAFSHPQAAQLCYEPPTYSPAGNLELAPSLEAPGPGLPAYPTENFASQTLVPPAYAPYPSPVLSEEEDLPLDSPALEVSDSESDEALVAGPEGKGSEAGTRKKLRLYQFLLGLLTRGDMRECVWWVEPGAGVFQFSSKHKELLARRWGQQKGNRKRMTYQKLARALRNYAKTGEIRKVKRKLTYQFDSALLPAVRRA
ELF1, sequence (P32519 whole entry): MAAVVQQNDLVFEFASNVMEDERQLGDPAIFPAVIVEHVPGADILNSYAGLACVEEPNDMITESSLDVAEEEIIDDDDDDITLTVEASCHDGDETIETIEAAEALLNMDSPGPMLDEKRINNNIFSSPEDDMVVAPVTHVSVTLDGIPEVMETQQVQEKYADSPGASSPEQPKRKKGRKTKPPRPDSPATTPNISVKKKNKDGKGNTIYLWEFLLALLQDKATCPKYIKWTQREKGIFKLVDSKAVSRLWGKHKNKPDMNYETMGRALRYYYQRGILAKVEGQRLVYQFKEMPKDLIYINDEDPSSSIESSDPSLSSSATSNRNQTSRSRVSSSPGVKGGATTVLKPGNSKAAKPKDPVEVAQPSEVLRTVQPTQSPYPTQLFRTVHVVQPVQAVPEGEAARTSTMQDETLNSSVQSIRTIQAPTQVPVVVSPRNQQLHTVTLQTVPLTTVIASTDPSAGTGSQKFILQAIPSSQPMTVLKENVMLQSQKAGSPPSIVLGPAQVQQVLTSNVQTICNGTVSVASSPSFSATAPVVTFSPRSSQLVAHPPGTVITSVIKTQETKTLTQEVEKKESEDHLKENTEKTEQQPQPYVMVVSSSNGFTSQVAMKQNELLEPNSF

TTTTAA
binding signal (FLI1): 1.26 fold enrichment (6-mer frequency, TF over GST control) | binding signal (ELK1): 1.28 fold enrichment (6-mer frequency, TF over GST control) | binding signal (GABPA): 1.25 fold enrichment (6-mer frequency, TF over GST control) | binding signal (ERG): 1.2 fold enrichment (6-mer frequency, TF over GST control) | binding signal (ELF1): 1.29 fold enrichment (6-mer frequency, TF over GST control) | binding signal (EHF): 1.22 fold enrichment (6-mer frequency, TF over GST control) | binding signal (SPI1): 1.32 fold enrichment (6-mer frequency, TF over GST control) | binding signal (SPIB): 1.26 fold enrichment (6-mer frequency, TF over GST control) | binding signal (ELK3): 1.3 fold enrichment (6-mer frequency, TF over GST control) | binding signal (FEV): 1.26 fold enrichment (6-mer frequency, TF over GST control) | binding signal (ETV5): 1.24 fold enrichment (6-mer frequency, TF over GST control) | binding signal (HSF1): 1.59 fold enrichment (6-mer frequency, TF over GST control) | binding signal (SPIC): 1.15 fold enrichment (6-mer frequency, TF over GST control) | binding signal (ELF4): 1.28 fold enrichment (6-mer frequency, TF over GST control) | binding signal (ELK4): 1.22 fold enrichment (6-mer frequency, TF over GST control) | binding signal (ETV2): 1.27 fold enrichment (6-mer frequency, TF over GST control) | binding signal (ELF3): 1.32 fold enrichment (6-mer frequency, TF over GST control) | binding signal (CRX): 2.18 fold enrichment (6-mer frequency, TF over GST control) | binding signal (ETV1): 1.26 fold enrichment (6-mer frequency, TF over GST control)
